Results filed as inconclusive are left out. Activity calls are given as the source filed them. Unless noted, calls follow the shape of the dose curve; as a rule, active = well fitted curve in the direction sought with a large enough effect in the repeat runs; inconclusive = weak or mixed curves; inactive = no such curve, though single readings can be large; an effect the other way counts as inactive or inconclusive.
Tests used:
[1] = qHTS assay for small molecules that induce genotoxicity in human embryonic kidney cells expressing luciferase-tagged ATAD5 (AID 651632); details: HEK293T ATAD5-luciferase induction, 16 h; series mostly up to 83.3 µM; also: nearly all actives have a fitted effect of over 15% in size
How it was run: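 Quantitative HTS in HEK293T expressing luciferase-tagged ATAD5, whose levels rise upon DNA damage. Exposure ran 16 hr at 37C and 5% CO2, with luminescence read 30 min after Amplite addition at room temperature.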

[2] = qHTS assay for small molecule agonists of the p53 signaling pathway - cell viability (AID 651633; calls by dose curve;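 also: p53RE-bla HCT reporter cells with a stable beta-lactamase p53 reporter; nearly all actives have a fitted effect of over 30% in size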); details: p53RE-bla HCT-116 viability, ATP luminescence, 16 h; series mostly up to 83.3 µM
How it was run: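 Viability counter-read: CellTiter-Glo luminescence (30 min, room temperature) in the same p53RE-bla plates. These plates had been exposed to compounds for 16 h at 37 C.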

[3] = qHTS assay for small molecules that induce genotoxicity in human embryonic kidney cells expressing luciferase-tagged ATAD5 - cell viability (AID 651634; calls by dose curve; also: nearly all actives have a fitted effect of over 25% in size); details: HEK293T ATAD5-luc cells viability, CellTiter-Fluor, 15.5 h; series mostly up to 83.3 µM
How it was run: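 After 15.5 hr incubation with compound at 37C, 5% CO2, HEK293T ATAD5-luciferase cells received CellTiter-Fluor reagent; fluorescence intensity was quantified following 30 min at 37C.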

[4] = qHTS assay for small molecule disruptors of the mitochondrial membrane potential (AID 720635); details: HepG2 mitochondrial membrane potential, Mito-MPS dye ratio; series mostly up to 83.2 µM
How it was run: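 Mitochondrial membrane potential tracked with Mito-MPS dye, red aggregates (ex 540/em 590 nm) against green monomers (ex 490/em 535 nm). Compound treatment 1 hr at 37C, dye 30 min in HepG2.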

[5] = qHTS assay to test for compound auto fluorescence at 590 nm (red) in HepG2 cells (AID 720674); details: HepG2 autofluorescence, red 540/590 nm, 1 h; series mostly up to 91.3 µM
How it was run: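 Red autofluorescence (Ex/Em 540/590 nm, Rose Bengal sodium equivalents) was measured in HepG2 cells, 2,000 per well in MEM plus 10% FBS, plated overnight at 37 C. Readings were taken 1 hr after adding 23 nL compound or DMSO, at 37 C and 5% CO2.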

[6] = qHTS assay to test for compound auto fluorescence at 535 nm (green) in HepG2 cells (AID 720675); details: green autofluorescence 485/535 nm, 1 h; series mostly up to 91.3 µM
[7] = qHTS assay to test for compound auto fluorescence at 460 nm (blue) in HEK293 cells (AID 720678); details: blue autofluorescence 405/460 nm; series mostly up to 91.3 µM
How it was run: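 HEK293 cells (2,000/well, medium with 10% dialyzed FBS) attached 4-5 hr, then exposed to compound overnight at 37C, 5% CO2. Blue fluorescence read at 405/460 nm, with triamterene as reference fluorophore.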

[8] = qHTS assay to test for compound auto fluorescence at 590 nm (red) in HEK293 cells (AID 720679); details: red autofluorescence 540/590 nm; series mostly up to 91.3 µM
How it was run: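 HEK293 cells (2,000/well, 10% dialyzed FBS) attached 4-5 hr, then dosed with compound or DMSO and incubated overnight at 37C, 5% CO2. Red fluorescence read at 540/590 nm, Rose Bengal sodium as reference fluorophore.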

[9] = qHTS assay to test for compound auto fluorescence at 535 nm (green) in HEK293 cells (AID 720680); details: green autofluorescence 485/535 nm; series mostly up to 91.3 µM
[10] = qHTS assay to test for compound auto fluorescence at 460 nm (blue) in HEK293 cell free culture (AID 720681); details: cell-free medium, autofluorescence 405/460 nm (blue); series mostly up to 91.3 µM
How it was run: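 Blue fluorescence (Ex 405/Em 460 nm, triamterene-equivalent) was read immediately after pin transfer of compound or DMSO into medium (DMEM, 10% FBS) without cells.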

[11] = qHTS assay to test for compound auto fluorescence at 535 nm (green) in HEK293 cell free culture (AID 720682); details: cell-free medium, green autofluorescence 485/535 nm, active compounds read high; series mostly up to 91.3 µM
How it was run: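 Green-channel intensity (Ex/Em 485/535 nm) was recorded from compound-treated wells containing only DMEM with 10% FBS. Fluorescein provided the equivalency standard.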

[12] = qHTS assay to test for compound auto fluorescence at 590 nm (red) in HEK293 cell free culture (AID 720683); details: cell-free medium autofluorescence, Ex540/Em590 red; series mostly up to 91.3 µM
How it was run: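 Red-channel autofluorescence of compounds in culture medium (DMEM, 10% FBS), no cells, measured at 540/590 nm. Rose Bengal sodium is the reference fluorophore for equivalence.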

[13] = qHTS assay to test for compound auto fluorescence at 590 nm (red) in HepG2 cell free culture (AID 720684); details: cell-free medium autofluorescence, red 540/590 nm; series mostly up to 91.3 µM
How it was run: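 No cells present: MEM + 10% FBS only. Compound pinned in, red label read (540/590 nm). Activity = fluorescence equivalent to Rose Bengal sodium.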

[14] = qHTS assay to test for compound auto fluorescence at 460 nm (blue) in HepG2 cell free culture (AID 720685); details: Cell-free culture medium, blue autofluorescence 405/460 nm; series mostly up to 91.3 µM
How it was run: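 Cell-free plates of MEM plus 10% FBS received 23 nL compound or DMSO vehicle; blue-channel (405/460 nm) intensity scored against triamterene as reference fluorophore.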

[15] = qHTS assay to test for compound auto fluorescence at 535 nm (green) in HepG2 cell free culture (AID 720686); details: Cell-free medium, green autofluorescence 485/535 nm; series mostly up to 91.3 µM
[16] = qHTS assay to test for compound auto fluorescence at 460 nm (blue) in HepG2 cells (AID 720687); details: autofluorescence 405/460 nm, 1 h; series mostly up to 91.3 µM
How it was run: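 Blue-channel autofluorescence (Ex/Em 405/460 nm, triamterene-equivalent) was measured after 1 hr compound exposure at 37 C, 5% CO2. Cells were HepG2, plated overnight at 37 C in MEM plus 10% FBS.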

[17] = biological target: Glucocorticoid receptor (Homo sapiens) (UniProt P04150); experiment: qHTS assay to identify small molecule agonists of the glucocorticoid receptor (GR) signaling pathway (AID 720691; active = well fitted activation curve with a large enough effect in the signal ratio in the repeat runs, not every such curve was filed as active; the % refers to the signal ratio); details: GR-bla HeLa, beta-lactamase reporter ratio, 18 h; series mostly up to 62.4 µM
Chain of Glucocorticoid receptor (Homo sapiens) (P04150 whole entry, looked up): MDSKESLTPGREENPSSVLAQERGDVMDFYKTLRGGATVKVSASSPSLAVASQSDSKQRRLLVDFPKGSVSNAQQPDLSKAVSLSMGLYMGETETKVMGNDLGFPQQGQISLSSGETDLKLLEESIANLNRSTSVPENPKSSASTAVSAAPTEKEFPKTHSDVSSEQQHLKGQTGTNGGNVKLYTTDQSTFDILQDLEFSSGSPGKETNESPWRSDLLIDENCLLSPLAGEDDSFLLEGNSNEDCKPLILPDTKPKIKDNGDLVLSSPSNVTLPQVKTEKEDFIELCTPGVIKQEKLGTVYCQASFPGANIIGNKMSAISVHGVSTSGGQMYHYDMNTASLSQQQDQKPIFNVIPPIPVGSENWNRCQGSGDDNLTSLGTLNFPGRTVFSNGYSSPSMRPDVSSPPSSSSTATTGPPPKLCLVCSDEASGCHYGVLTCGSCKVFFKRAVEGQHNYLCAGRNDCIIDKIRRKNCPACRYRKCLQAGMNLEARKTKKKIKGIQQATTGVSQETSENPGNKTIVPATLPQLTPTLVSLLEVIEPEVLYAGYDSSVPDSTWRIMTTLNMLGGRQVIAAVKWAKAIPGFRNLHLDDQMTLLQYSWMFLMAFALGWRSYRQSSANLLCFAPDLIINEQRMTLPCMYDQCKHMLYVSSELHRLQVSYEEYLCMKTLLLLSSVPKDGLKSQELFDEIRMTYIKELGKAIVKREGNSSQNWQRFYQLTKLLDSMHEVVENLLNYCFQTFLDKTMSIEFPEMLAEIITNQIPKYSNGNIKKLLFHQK
How it was run: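 Cells: GR-bla HeLa, endogenous GR with stably integrated GRE-beta-lactamase reporter. Treatment 18 h, 37 C, compounds delivered in DMSO. Detection via LiveBLAzer B/G FRET substrate, 2 h RT, fluorescence intensity.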

[18] = biological target: Glucocorticoid receptor (Homo sapiens) (UniProt P04150); experiment: qHTS assay to identify small molecule antagonists of the glucocorticoid receptor (GR) signaling pathway (AID 720692; active = well fitted inhibition curve with a large enough effect in the signal ratio in the repeat runs, not every such curve was filed as active; the % refers to the signal ratio); details: GR-bla HeLa, beta-lactamase FRET ratio, dexamethasone-stimulated, 18 h; series mostly up to 58.5 µM
How it was run: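 Quantitative HTS in antagonist format: HeLa cells expressing endogenous GR and a stably integrated GRE-bla reporter, stimulated with 5 nM dexamethasone (final) alongside test compounds for 18 h.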

[19] = qHTS assay for small molecule disruptors of the mitochondrial membrane potential - cell viability (AID 720634; calls by dose curve;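 also: human HepG2 liver cancer cells; nearly all actives have a fitted effect of over 20% in size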); details: HepG2 viability, ATP luminescence (CellTiter-Glo), 1 h; series mostly up to 83.2 µM
How it was run: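 ATP-based luminescent viability readout (CellTiter-Glo, 30 min, room temperature) in HepG2 cells multiplexed with the m-MPI membrane potential dye; compound exposure lasted 1 hr at 37 C.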
% is scaled to controls: 0 for no effect and ±100 for the full control effect.

Cc1ccc(C(N)=O)cc1N
inactive: Potency [1] | Potency [2] | Potency [3] | Potency [4] | outcome [5] | outcome [6] | Potency [7] | outcome [8] | outcome [9] | Potency [10] | outcome [11] | outcome [12] | outcome [13] | Potency [14] | outcome [15] | Potency [16] | Potency [17] | Potency [18]

CN(C)CCCNCCCN
inactive: Potency [1] | Potency [2] | Potency [19] | Potency [4] | outcome [5] | outcome [6] | Potency [7] | outcome [8] | outcome [9] | Potency [10] | outcome [11] | outcome [12] | outcome [13] | outcome [15] | Potency [16] | Potency [17] | Potency [18]

C=C(C)C(=O)OCCOc1ccccc1
inactive: Potency [1] | Potency [2] | Potency [3] | Potency [19] | outcome [5] | outcome [6] | Potency [7] | outcome [8] | outcome [9] | Potency [10] | outcome [11] | outcome [12] | outcome [13] | Potency [14] | outcome [15] | Potency [16] | Potency [18]

CN1CCC(OC(c2ccccc2)c2ccccc2)CC1
inactive: Potency [1] | Potency [2] | Potency [3] | Potency [19] | fluorescence, relative to Rose Bengal [5] -0.513% [at 18.6 µM] | fluorescence, % of fluorescein control [6] -0.0945% [at 18.6 µM] | fluorescence, % of triamterene [7] -0.105% [at 18.6 µM] | fluorescence, % of fluorescent control [8] 0.0005% [at 18.6 µM] | fluorescence, % of fluorescein [9] -0.132% [at 18.6 µM] | fluorescence, % of fluorescent control [10] -0.231% [at 18.6 µM] | activity change [11] -0.251% [at 18.6 µM] | fluorescence, % of fluorescent control [12] 0.167% [at 18.6 µM] | fluorescence, % of Rose Bengal [13] 0.0772% [at 18.6 µM] | fluorescence, % of fluorescent control [14] -0.163% [at 18.6 µM] | fluorescence, % of fluorescein control [15] -0.14% [at 18.6 µM] | fluorescence, % of fluorescent control [16] -0.0097% [at 18.6 µM] | Potency [17] | Potency [18]
